Assay [1] deals with Wnt5a (protein binding on small-molecule microarray). Briefly: small molecules binding Wnt5a protein – biophysical, small-molecule microarray, 635/667 nm fluorescence, primary screen (AID 1142).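 Further: fluorescence read at 667 nm with signal to noise per printed feature.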 To be noted: 635 nm fluorescence, higher = more signal.
A short description of assay [2]: ATP-based viability of Huh7 replicon cells – cell-based, CellTiter-Glo luminescence, basal, 48 h, cytotoxicity control for HCV replication inhibitor project, primary screen (AID 1143).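 Further: Huh7 hepatoma cells carrying a hepatitis C replication reporter with no stimulus; test concentration not given here.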 To be noted: higher = more signal, called active from +8 up or from −8 down. (In general: A replicon is a self-replicating genome or part of one, used to study replication in cells.)

The nature of assay [3]: Pseudomonas biofilm growth suppression – PAO1 strain, BacTiter-Glo luminescence, LB-PBS, primary screen (AID 1144). To be noted: P. aeruginosa PAO1 biofilm, 12 h, higher = more signal.
The nature of assay [4]: basal CRE-LacZ reporter activity in PC12 – cell-based, unstimulated, primary screen (AID 1145). To be noted: no forskolin, luminescence, 4.5 h, higher = more signal, called active from +8 up or from −8 down.
The nature of assay [5]: forskolin-driven CRE-LacZ activity in PC12 – cell-based, CRE-LacZ reporter, forskolin-stimulated, primary screen (AID 1146).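 Further: PC12 cells with 6xCRE LacZ reporter stimulated by forskolin 10 µM; beta-galactosidase reporter signal reflecting CREB driven transcription.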 To be noted: luminescence, 4.5 h, higher = more signal, called active from +8 up or from −8 down.
The target of assay [6] is Streptavidin (Streptomyces avidinii) (UniProt P22629). Kind of assay: compounds binding control protein streptavidin – biophysical, small-molecule microarray, 635/667 nm fluorescence, artefact control for SMM compound annotation, primary screen (AID 1147).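 Further: signal reflects streptavidin binding to arrayed compounds as a control protein.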 The note with it: higher = more signal.
Streptavidin (Streptomyces avidinii), sequence (P22629 whole entry, looked up): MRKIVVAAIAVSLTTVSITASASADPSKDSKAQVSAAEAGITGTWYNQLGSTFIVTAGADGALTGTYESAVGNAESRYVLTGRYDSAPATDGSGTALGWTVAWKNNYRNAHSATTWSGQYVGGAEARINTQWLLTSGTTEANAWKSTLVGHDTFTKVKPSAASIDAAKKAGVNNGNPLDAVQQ
Assay [7] is described as follows: probe aInhba binding on compound microarray – biochemical, small-molecule microarray, 635/667 nm fluorescence, primary screen (AID 1148).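 Further: score merges 667nm spot fluorescence with signal-to-noise for antibody binding to printed compounds.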 The note with it: higher = more signal.
The target in assay [8] is Torsin-1A (Homo sapiens) (UniProt O14656). Briefly: TOR1A wild-type binding on microarray – cell lysate, small-molecule microarray, lysate, 635/667 nm, primary screen (AID 1149). The note with it: COS7 hTOR1A-WT lysate, 635 nm fluorescence, higher = more signal.
Torsin-1A (Homo sapiens), sequence (O14656 whole entry, looked up): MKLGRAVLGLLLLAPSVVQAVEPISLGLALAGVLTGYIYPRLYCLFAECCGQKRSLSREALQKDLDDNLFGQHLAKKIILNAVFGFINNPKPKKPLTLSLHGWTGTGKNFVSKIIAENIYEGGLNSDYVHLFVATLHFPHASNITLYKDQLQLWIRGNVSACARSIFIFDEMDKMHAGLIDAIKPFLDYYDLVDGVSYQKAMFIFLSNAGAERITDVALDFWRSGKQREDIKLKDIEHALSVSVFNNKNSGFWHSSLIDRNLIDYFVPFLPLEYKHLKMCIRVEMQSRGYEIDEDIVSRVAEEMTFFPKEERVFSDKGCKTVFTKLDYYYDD
Assay [9] shares this target. Briefly: torsin A mutant lysate binding on microarrays – cell lysate, small-molecule microarray, COS7 lysate, 635/667 nm fluorescence, primary screen (AID 1150).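 Further: score pools 667 nm emission and signal to noise measuring lysate protein binding.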 The note with it: COS7 hTOR1A mutant lysate, 635 nm fluorescence, higher = more signal.
The subject of assay [10] is Sonic hedgehog protein (Shh). Briefly: Sonic hedgehog microarray binding compounds – biochemical, small-molecule microarray, 635/667 nm fluorescence, primary screen (AID 1151).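 Further: Shh protein binding to compounds spotted on small-molecule microarray slides; score combines spot fluorescence intensity with signal-to-noise across triplicate slides.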 The note with it: 635 nm fluorescence, higher = more signal.
A short description of assay [11]: optical density shifts of acrAB sulA E. coli – strain DRC41, OD650, 48 h, E. coli filamentation inducer project, primary screen (AID 1152).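 Further: E. coli MC1000 strain DRC41 lacking acrAB efflux pump and sulA.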 To be noted: higher = more signal, called active from +8 up or from −8 down.
Assay [12] is described as follows: probe aLefty1 binding on compound microarray – biochemical, small-molecule microarray, 635/667 nm fluorescence, primary screen (AID 1153).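 Further: score merges spot fluorescence with signal-to-noise ratio from the scanned slide images.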 To be noted: higher = more signal.
A short description of assay [13]: plasmodial surface anion channel blockers, osmotic lysis – cell-based, P. falciparum Indochina, OD700, 1 h, primary screen (AID 1154). To be noted: P. falciparum Indochina infected RBC osmotic lysis, higher = more signal, called active from +8 up or from −8 down.
Assay [14] in a line: plasmodial surface anion channel blockers, osmotic lysis – cell-based, P. falciparum Indochina, OD700, 2 h, primary screen (AID 1155).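 Further: lysis reports solute entry through the parasite surface anion channel PSAC.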 To be noted: P. falciparum Indochina infected erythrocytes, higher = more signal, called active from +8 up or from −8 down.
The nature of assay [15]: changes in parasitized red cell lysis, either direction – P. falciparum Indochina, OD700, 3 h, PSAC antagonist project, primary screen (AID 1156). The note with it: P. falciparum-infected erythrocytes, osmotic lysis, higher = more signal, called active from +8 up or from −8 down.
Assay [16] is described as follows: plasmodial surface anion channel blockers, osmotic lysis – cell-based, P. falciparum Indochina, OD700, 18 h, primary screen (AID 1157). To be noted: P. falciparum Indochina infected erythrocytes, osmotic lysis OD700, 18 h; higher = more signal, called active from +8 up or from −8 down.
A short description of assay [17]: S6 kinase pathway phospho-S6 level changes – cell-based, A549, cytoblot, luminescence, serum-stimulated, primary screen (AID 1158).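 Further: serum-stimulated A549 lung adenocarcinoma cells; signal is phosphorylated S6 detected by cytoblot immunostaining with HRP secondary.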 The note with it: 5 h, higher = more signal.
The target in assay [18] is NADPH oxidase 2 (Homo sapiens) (UniProt P04839). Kind of assay: compounds shifting NOX2 Amplex Red fluorescence – cell-based, HEK293-NOX2, PMA-stimulated, NOX inhibitor project, primary screen (AID 1159). Further: test concentration not given here. To be noted: 45 min, higher = more signal, called active from +8 up or from −8 down.
NADPH oxidase 2 (Homo sapiens), sequence (P04839 whole entry, looked up): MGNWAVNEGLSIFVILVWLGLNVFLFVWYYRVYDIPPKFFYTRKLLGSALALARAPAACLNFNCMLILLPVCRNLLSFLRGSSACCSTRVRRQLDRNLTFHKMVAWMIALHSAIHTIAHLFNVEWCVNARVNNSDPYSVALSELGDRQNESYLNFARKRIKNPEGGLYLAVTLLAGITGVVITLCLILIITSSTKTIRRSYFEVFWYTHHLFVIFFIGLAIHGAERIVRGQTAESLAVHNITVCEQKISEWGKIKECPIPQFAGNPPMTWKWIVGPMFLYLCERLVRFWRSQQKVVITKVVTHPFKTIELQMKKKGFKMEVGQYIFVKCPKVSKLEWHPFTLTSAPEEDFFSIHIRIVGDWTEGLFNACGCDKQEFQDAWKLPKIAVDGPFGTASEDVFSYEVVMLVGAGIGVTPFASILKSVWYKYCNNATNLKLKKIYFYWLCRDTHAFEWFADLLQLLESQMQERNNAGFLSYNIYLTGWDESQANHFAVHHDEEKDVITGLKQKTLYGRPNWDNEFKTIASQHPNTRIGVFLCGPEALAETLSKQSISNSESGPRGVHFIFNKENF
The target in assay [19] is NADPH oxidase 4 (Homo sapiens) (UniProt Q9NPH5). Briefly: compounds shifting NOX4 Amplex Red fluorescence – cell-based, HEK293-NOX4, tetracycline-induced, NOX inhibitor project, primary screen (AID 1160). The note with it: HEK293-NOX4, Amplex Red H2O2 fluorescence, 45 min; higher = more signal, called active from +8 up or from −8 down.
NADPH oxidase 4 (Homo sapiens), sequence (Q9NPH5 whole entry, looked up): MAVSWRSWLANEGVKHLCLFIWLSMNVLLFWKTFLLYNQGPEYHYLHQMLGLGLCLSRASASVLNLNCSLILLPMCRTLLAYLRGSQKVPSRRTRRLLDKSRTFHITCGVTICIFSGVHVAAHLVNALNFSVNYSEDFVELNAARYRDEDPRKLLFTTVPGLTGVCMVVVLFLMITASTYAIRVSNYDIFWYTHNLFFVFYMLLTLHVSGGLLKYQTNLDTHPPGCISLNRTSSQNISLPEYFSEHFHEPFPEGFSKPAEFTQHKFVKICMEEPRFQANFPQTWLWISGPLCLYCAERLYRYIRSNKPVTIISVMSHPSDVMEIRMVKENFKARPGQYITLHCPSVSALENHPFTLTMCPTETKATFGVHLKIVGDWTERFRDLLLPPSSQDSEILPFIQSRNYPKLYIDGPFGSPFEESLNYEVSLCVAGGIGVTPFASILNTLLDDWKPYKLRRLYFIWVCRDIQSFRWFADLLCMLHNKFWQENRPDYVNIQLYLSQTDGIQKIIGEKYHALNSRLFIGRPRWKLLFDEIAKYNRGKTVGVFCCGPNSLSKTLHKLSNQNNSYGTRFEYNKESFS
Assay [20] concerns the target NADPH oxidase 5 (Homo sapiens) (UniProt Q96PH1). Kind of assay: compounds shifting NOX5 Amplex Red fluorescence – cell-based, HEK293-NOX5, NOX inhibitor project, primary screen (AID 1161). The note with it: HEK293-NOX5, ionomycin, 45 min, higher = more signal.

The source made the active and inactive calls. Unless noted, how the calls were made is not given here.

NADPH oxidase 5 (Homo sapiens), sequence (Q96PH1 whole entry, looked up): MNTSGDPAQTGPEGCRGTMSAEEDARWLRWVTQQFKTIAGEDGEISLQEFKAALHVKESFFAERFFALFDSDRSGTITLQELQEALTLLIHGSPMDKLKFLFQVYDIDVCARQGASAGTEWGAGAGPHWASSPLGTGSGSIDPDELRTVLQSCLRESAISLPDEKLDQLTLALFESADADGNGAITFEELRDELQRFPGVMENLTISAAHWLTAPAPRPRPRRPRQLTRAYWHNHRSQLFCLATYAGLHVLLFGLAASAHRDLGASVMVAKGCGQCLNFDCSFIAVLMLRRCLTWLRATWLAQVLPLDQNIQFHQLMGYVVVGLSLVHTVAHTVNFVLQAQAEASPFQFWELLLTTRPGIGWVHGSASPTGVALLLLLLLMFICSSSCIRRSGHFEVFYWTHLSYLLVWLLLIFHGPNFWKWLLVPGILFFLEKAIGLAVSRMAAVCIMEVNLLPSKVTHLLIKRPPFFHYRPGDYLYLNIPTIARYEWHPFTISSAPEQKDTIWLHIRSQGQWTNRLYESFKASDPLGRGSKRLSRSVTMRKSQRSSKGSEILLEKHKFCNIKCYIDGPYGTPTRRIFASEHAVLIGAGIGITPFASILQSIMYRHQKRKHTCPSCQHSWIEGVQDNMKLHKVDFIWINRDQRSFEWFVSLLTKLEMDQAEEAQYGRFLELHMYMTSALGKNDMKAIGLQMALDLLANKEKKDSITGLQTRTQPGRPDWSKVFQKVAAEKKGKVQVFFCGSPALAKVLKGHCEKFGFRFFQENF

Regarding `COc1ccc(COC(=O)NN=C2C[C@@H](O)[C@@H](O)[C@@H]3[C@@H]4C(=O)N(C[C@@H]5CCCO5)C(=O)[C@@H]4CC[C@H]23)cc1`, the composite z-score is -0.109 in [1]; 0.669 in assay [6]; 0.0275 in assay [7]; -0.858 in assay [8]; -0.48 in assay [9]; -1.12 in assay [10]. The molecule further yielded a composite z-score in [12] of 0.544. Further, the z-score in assay [2] was 0.338 (inactive); in assay [3] it was 0.296 (inactive); in assay [4], 0.159 (inactive); in assay [5] it was -0.166 (inactive); in assay [11], -0.39 (inactive); in [13], 3.23 (inactive). The z-score is 0.632 (inactive) in assay [14]; 0.398 (inactive) in assay [15]; 0.548 (inactive) in assay [16]; -0.308 in [17]; -3.46 (inactive) in assay [18]; 0.223 (inactive) in assay [19]. Besides, the z-score in [20] was 0.0239.

Take `CO[C@@H]1C=CCC(=O)N[C@@H](C)C(=O)OC[C@@H](OC)[C@H](C)C=CCC(=O)OC[C@H]1C`: the composite z-score in assay [1] was 0.552; in [6], -0.477; in assay [7] it was -0.157; in assay [8], 2.58; in assay [9] it was 2.21; in [10], 2.06. Further, in assay [12], the composite z-score is -0.149. For the same molecule, the z-score in assay [2] was -0.0206 (inactive); in assay [3] it was 0.457 (inactive); in assay [4] it was 0.876 (inactive); in assay [5] it was -0.384 (inactive); in assay [11] it was 0.0083 (inactive); in [13], -0.0896 (inactive). Further, the z-score was 0.233 (inactive) in assay [14]; 0.442 (inactive) in assay [15]; 0.205 (inactive) in [16]; 0.15 in assay [17]; -0.27 (inactive) in assay [18]; 0.0964 (inactive) in [19]. In assay [20], the z-score was -0.367.

Consider `CO[C@@H]1COC(=O)[C@H](CCSC)NC(=O)CC=C[C@@H](C)COC(=O)[C@@H]2CCCN2C(=O)CC=C[C@H]1C`, for which the composite z-score is 0.186 in assay [1]; -0.234 in [6]; -0.024 in [7]; 1.24 in assay [8]; 0.785 in [9]; 0.876 in [10]. Besides, the composite z-score in [12] was 0.224. Also, the z-score in assay [2] was -0.501 (inactive); in assay [3], 0.277 (inactive); in assay [4], 0.0652 (inactive); in [5], -1.38 (inactive); in [11], -0.785 (inactive); in [13], 0.911 (inactive). For the same molecule, the z-score in assay [14] was 0.727 (inactive); in assay [15] it was 0.537 (inactive); in assay [16], 0.354 (inactive); in assay [17], -0.235; in assay [18], -2.15 (inactive); in assay [19], -0.045 (inactive). The z-score in assay [20] was 0.887.

Consider `Cc1ccc(C(C)C)n1C(=O)OC(C)(C)C`, for which the composite z-score in [1] was 0.211; in assay [6] it was 0.963; in assay [7], -0.176; in assay [8], 0.356; in assay [9], 0.196; in [10], 0.675. Also, in assay [12], the composite z-score is -0.0934. Besides, the z-score in [2] is -0.841 (inactive); in assay [3] it was -1.5 (inactive); in [4], -0.708 (inactive); in assay [5] it was 0.686 (inactive); in [11] it was -0.241 (inactive); in assay [13] it was -0.446 (inactive). For the same molecule, the z-score in assay [14] was -1.44 (inactive); in assay [15], -0.165 (inactive); in [16], -1.53 (inactive); in [17] it was 1.04; in assay [18] it was -0.137 (inactive); in assay [19] it was 0.209 (inactive). Besides, the z-score in assay [20] is 0.674.
